High-throughput results from PubChem.
HCMV inh = human cytomegalovirus inhibition | activity change, negative = inhibition, % at 57.5 µM | HFF cells, HCMV-luciferase reporter, 72 h; active compounds read low | hit rate 4.5% among 410,000; in the data active = activity change below about -60%; inconclusive = no clear call, values can overlap the other calls; inactive = above about -39%
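Steps: HFFs plated, 16 h 37C; compounds added; HCMV-luciferase added to MOI 1 PFU/cell; 72 h 37C; OneGlo reagent, 5 min room temperature; luminescence read, normalized to controls.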
Marburg entry inh = Marburg virus entry inhibition | hit rate 1.8% among 300,000 | Marburg virus pseudotyped entry inhibition, cell reporter | AID 540276 | Potency, µM (doses to about 37.8 µM), actives largely listed as inhibitors; calls by dose curve; tested in HEK293 cells
Lassa entry inh = Lassa virus entry inhibition; AID 540256; Potency, µM (highest dose often 37.9 µM), actives largely listed as inhibitors; hit rate 1.2% among 300,000; Lassa virus pseudotype entry inhibition, cell reporter; calls by dose curve; tested in HEK293 cells; note: nearly all actives have a fitted effect of over 50% in size
FMDV antiviral = blocks foot and mouth disease virus. FMDV antiviral cell-based qHTS. hit rate 1.2% among 410,000. Potency, µM (doses to about 57.9 µM), hits mostly inhibitors. AID 1159524; calls by dose curve; tested in HEK293T cells; note: read-out not given here; nearly all actives have a fitted effect of over 45% in size
Hits are given with their value; i = inactive; ? = inconclusive; nt = no result given; + = active, no number. Sampled rows, rich in hits. Any-hit rate of the full collection: about 6.2%.

SMILES	HCMV inh	Marburg entry inh	Lassa entry inh	FMDV antiviral
CCN(CC)CCN(C(=O)c1cc2ccccc2cc1OC)c1nc2ccc(F)cc2s1	i	5.62µM	i	i
CNC(=O)Oc1cccc(-c2cn3cc(OC(=O)NC)ccc3n2)c1	i	?	?	i
COc1ccc2oc(C(=O)Nc3nc4ccc(S(C)(=O)=O)cc4s3)c(C)c2c1	-60.1	i	i	?
CN(CC(O)CN1CCOCC1)S(=O)(=O)O (stereo not given)	i	i	i	i
COC(=O)N[C@H](C[N+](=O)[O-])C(C)(C)C	nt	i	nt	nt
CCN1CCN(CCCNC(=O)CCC(=O)N2CCOc3ccccc32)CC1	i	nt	nt	i
C=CC[C@@H]1C=C[C@H](ON=C2c3cc(OC)ccc3O[C@H](c3cccc(OC)c3)[C@@H]2O)[C@H](CO)O1	nt	i	nt	nt
CC(C)(C)C(=O)N1CCN(c2ncnc3scc(-c4ccccc4)c23)CC1	-70	?	?	i
Cc1ccc(-c2csc(NC(=O)C[n+]3cc(-c4ccc(C)cc4)n4c3CCC4)n2)cc1	i	i	i	i
CCOC(=O)N/N=C1/C[C@@H](O)[C@@H](O)[C@@H]2[C@@H]3C(=O)N(Cc4ccc5c(c4)OCO5)C(=O)[C@H]3CC[C@@H]12	nt	i	nt	nt
Cc1nc(NC(C)c2ccccc2)c2oc3ccccc3c2n1 (stereo not given)	-65.4	?	?	12.6µM
O=C(Nc1ccncc1)c1ccc2c(c1)C(=O)N(C1CCCCC1)C2=O	i	?	i	14.1µM
COc1ccc(Nc2nccc3c2cc(-c2ccccc2OC)n3C)cc1	-67.2	nt	nt	nt
O=S1(=O)N(CCN2CC=C(c3c[nH]c4cc(F)ccc34)CC2)c2cccc3c2N1CCC3	-80	?	?	i
Cc1c(/C=N/NC(=O)c2ccc(O)cc2)c2ccccn2c1C(=O)c1ccc(F)cc1	i	?	11µM	?
O=C1c2cccc3c(N4CCCCC4)ccc(c23)C(=O)N1c1ccccn1	i	i	i	i
COCCNc1ncnc2c1cnn2-c1cc(Cl)ccc1C	i	nt	i	?
O=C(c1cnn(C(=O)COc2ccc(Cl)cc2)c1)c1ccccc1O	?	?	i	i
COc1ccc(NC(=O)COc2ccccc2Cc2ccccc2)cc1S(N)(=O)=O	-72.9	?	?	?
Cc1cccc(N2CCN(S(=O)(=O)c3cc(C(=O)Nc4ccc(Oc5ccccc5)cc4)ccc3F)CC2C)c1 (stereo not given)	-64	nt	?	?
CCc1nc(NCc2ccccn2)c2oc3ccccc3c2n1	-63.3	?	i	15.8µM
CC(C)C[C@H]1CN([C@@H](CC(C)C)CN2CCC[C@@H]2CN2C(=S)NC[C@@H]2Cc2ccc(O)cc2)C(=S)N1CCc1ccccc1	i	nt	nt	i
Clc1ccccc1/C=C/c1ccnc2ccccc12	i	nt	nt	i
C[N+]12CCC(CC1)[C@H](OC(=O)C(O)(c1ccccc1)c1ccccc1)C2	nt	i	nt	nt
Nc1cc2ccncc2c2ccccc12	-95.6	nt	nt	i
SMILES	HCMV inh	Marburg entry inh	Lassa entry inh	FMDV antiviral
COc1ccccc1N1CCN(C(=S)Nc2ccc(S(=O)(=O)N3CCOCC3)cc2)CC1	i	?	?	25.1µM
O=C(NCc1nnc2n1CCN(Cc1cccc(C(F)(F)F)c1)CC2)c1ccncc1	nt	nt	nt	i
COc1ccccc1-n1c(=O)c2c3c(sc2n(Cc2ccccc2F)c1=O)CN(C(C)=O)CC3	i	nt	i	i
CCn1c(=O)cc(OCC(=O)N(C)c2ccc(OC)cc2)c2ccccc21	-72	i	i	i
Cc1ccc(N(C(=O)c2csnn2)C(C(=O)NC2CCCCC2)c2ccccn2)c(C)c1 (stereo not given)	-62.0	i	i	i
Cc1ccc(C(=O)N/N=C\c2ccc[nH]2)cc1[N+](=O)[O-]	i	4.47µM	8.91µM	i
COc1cc(SC)ccc1C(=O)Nc1ccc(Cl)cn1	-74.9	1.12µM	?	10µM
Cc1cc(C)nc(-c2cccc3c2OC(CNC(=O)C2CCOC2)C3)n1 (stereo not given)	nt	nt	nt	i
COc1cc([N+](=O)[O-])ccc1NC(=O)CC1SC(=Nc2ccc(F)cc2)N(CCC2=CCCCC2)C1=O (stereo not given)	-98.7	?	3.16µM	?
CCCc1c(NC(=O)Nc2ccc(F)cc2)cnn1-c1ccc(Cl)cc1	-81.2	?	5.01µM	?
Fc1cccc(Nc2cc3c(cn2)ncn3CC2CC2)c1	i	nt	nt	nt
Clc1ccccc1C1=Nn2c(nnc2-c2ccncc2)SC1	-76	i	i	i
O=[N+]([O-])c1ccc(Nc2nc(NC3CCCCC3)nc(N3CCCC3)n2)cc1	-73	?	i	i
CCNC(=S)N1CCN(c2nc(-c3ccc(F)cc3)cs2)CC1	-61	nt	nt	?
CN(c1ccccc1)S(=O)(=O)c1ccc(C(=O)Nc2nnc(-c3ccco3)o2)cc1	-95	?	i	i
CCOc1ccc(C(C(=O)NCC2CCCO2)N(C(=O)c2snc(C(N)=O)c2N)c2ccc3c(c2)OCCO3)cc1 (stereo not given)	i	?	?	i
Cc1nn2c(C)c(C(=O)NC(C)(C)C)cnc2c1-c1ccc(F)cc1	i	nt	i	i
COCC(=O)Nc1nc(-c2ccc(-c3ccccc3)cc2)cs1	i	i	?	i
CCc1ccc(CN(C)C(=O)CCc2nc3ccccc3n(-c3ccc(OC)cc3)c2=O)cc1	-68	10µM	14µM	?
CCOc1ccc(-c2cc(C(=O)NCCCn3ccnc3)c3cc(Br)ccc3n2)cc1	-77	?	?	?
Cc1ccc(NC(=O)c2ccc(CN3CCN(C)CC3)cc2)cc1Nc1nccc(-c2cccnc2)n1	-77.9	nt	nt	i
COc1cc(C2C3=C(COC3=O)Oc3cc4c(cc32)OCO4)cc(OC)c1O (stereo not given)	-79	?	?	i
COc1cc(C2C(C#N)=C(N)Oc3cc(O)ccc32)cc2c1OCO2 (stereo not given)	i	?	i	i
COc1ccc(C2CC2/C(=N/O)c2ccccn2)cc1 (stereo not given)	i	i	i	i
COc1ccccc1NC(=O)c1ccc(-n2ccnc2)c([N+](=O)[O-])c1	i	i	?	i
SMILES	HCMV inh	Marburg entry inh	Lassa entry inh	FMDV antiviral
C=CCN1c2ccccc2[C@]23CCC(=O)N(CC(=O)OC)C2=NC(C(=O)OC)=C(C(=O)OC)[C@H]13	nt	i	nt	nt
NC(=S)N/N=C/c1ccccc1OC(=O)c1cc2ccccc2oc1=O	+	nt	nt	i
Cc1cccc(Cn2cnc3ccccc32)c1	i	?	i	i
COc1ccc2c(c1)c1c(c(=O)n(-c3ccc(C)cc3)c(=O)n1CC(=O)c1ccc(Cl)cc1)n2C	i	nt	i	i
C#Cc1cccc(C(=O)NCc2nc(-c3cccc(NC(=O)c4ccccn4)c3)oc2C)c1	nt	nt	nt	i
CC(C)CCNC(=O)c1cc(C(=O)c2cc(Br)ccc2O)cn(CCC(C)C)c1=O	-73	i	i	?
O=C(NCCc1nc(-c2ccccc2Cl)no1)c1ccccc1	?	nt	nt	i
COC(=O)c1ccc2nc(-c3ccc(OC)c(OC)c3)c(Cc3ccccc3C(F)(F)F)n2c1	i	nt	nt	nt
CCOc1ccc(NC(=O)c2cn(C)c(=O)c3cc(OC)c(OC)cc23)cc1	i	i	i	i
CN(C)c1cccc(C(=O)N/N=C/c2ccccc2F)c1	i	?	10µM	i
O=c1c2ccccc2nc(N/N=C/c2c(O)ccc3ccccc23)n1O	-101.4	0.794µM	0.631µM	i
